Among all 39,000 compounds or so, about 500 (1.3%) were called active. For the sample, actives were picked, then their nearest neighbours and some compounds at random.
Test system: S. aureus RN4220
Test: growth inhibition call (relative growth <= 0.2)
Settings: 50 µM

| SMILES | growth inhibition call |
| --- | --- |
| COc1cc(C)c(C(=O)O)c(O)c1 | inactive |
| O=C1NC2=C(C(=O)OC2)[C@H](c2ccccc2)N1 | inactive |
| Cc1noc(C)c1NC(=O)Nc1ccc2c(c1)C(=O)N([C@@H](C)CO)C[C@H](C)[C@H](CN(C)C(=O)NC1CCCCC1)OCCCC[C@@H](C)O2 | inactive |
| C[C@H]1CN([C@@H](C)CO)S(=O)(=O)c2ccc(C#Cc3ccccc3)cc2O[C@H]1CN(C)C(=O)c1ccccn1 | inactive |
| CCOc1cc(OCC)cc(C(=O)N[C@@H](Cc2ccc(-n3cc(CCC(=O)NO)nn3)cc2)C(=O)OC)c1 | inactive |
| COc1ccc(S(=O)(=O)N(C)C[C@H]2OCCCC[C@H](C)Oc3ccc(NC(=O)CCC(F)(F)F)cc3C(=O)N([C@H](C)CO)C[C@H]2C)cc1 | inactive |
| C[C@@H]1CN([C@H](C)CO)C(=O)c2cccc(NC(=O)Nc3ccc(C(F)(F)F)cc3)c2O[C@@H]1CN(C)CC1CCCCC1 | active |
| C[C@H](CO)N1C[C@H](C)[C@H](CN(C)C(=O)CCCN(C)C)OCCCC[C@H](C)Oc2ccc(NC(=O)Nc3ccc(C(F)(F)F)cc3)cc2C1=O | inactive |
| COC(=O)[C@@H](N)Cc1ccc(-n2cc(CCC(=O)NO)nn2)cc1 | active |
| CN(C)CCC=C1c2ccccc2COc2ccc(CC(=O)O)cc21.Cl | active |
| Cc1ccc(S(=O)(=O)Nc2cccc3c2O[C@H](CN(C)S(=O)(=O)c2ccc(F)cc2)[C@@H](C)CN([C@H](C)CO)C3=O)cc1 | inactive |
| C[C@@H]1CN([C@@H](C)CO)C(=O)c2cccc(NC(=O)Nc3ccc(F)cc3)c2O[C@H]1CN(C)C(=O)Nc1ccc(C(F)(F)F)cc1 | inactive |
| COc1cc2nc(N3CCCN(Cc4ccccc4)CC3)nc(NC3CCN(Cc4ccccc4)CC3)c2cc1OC | inactive |
| COc1ccc(NC(=O)N(C)C[C@H]2Oc3c(NC(=O)c4cc(C)nn4C)cccc3C(=O)N([C@H](C)CO)C[C@H]2C)cc1 | inactive |
| CCNC(=O)C[C@@H]1CC[C@H]2[C@@H](COC[C@H](O)CN2C(=O)Nc2c(C)noc2C)O1 | inactive |
| COc1ccc(NC(=O)Nc2cccc3c2O[C@H](CN(C)Cc2ccc(-c4ccccc4)cc2)[C@H](C)CN([C@H](C)CO)C3=O)cc1 | inactive |
| c1coc(CNc2nc[n+]3c4c2ncn4CC3)c1 | inactive |
| C=c1ccc(S(=O)(=O)NC[C@@H](C)O)cc1=C1NN=C2c3ccccc3C(C)=NN21 | inactive |
| C[C@H]1CN([C@@H](C)CO)C(=O)Cc2cc(NS(=O)(=O)c3cn(C)cn3)ccc2O[C@H]1CN(C)S(=O)(=O)c1cn(C)cn1 | inactive |
| C[C@@H]1CN([C@H](C)CO)C(=O)c2cc(NS(=O)(=O)c3ccc(F)cc3)ccc2O[C@H]1CN(C)S(=O)(=O)c1cccs1 | inactive |
| O=C(C[C@H]1CC[C@H]2[C@@H](COC[C@@H](O)CN2C(=O)Nc2cc(Cl)cc(Cl)c2)O1)N1CCOCC1 | inactive |
| COc1ccc2c3c([nH]c2c1)[C@H](CO)N(C[C@]13CN(CC2CCCCC2)C1)C(=O)Nc1cccc(c1)F | active |
| O=C(C[C@H]1CC[C@@H]2[C@H](COC[C@@H](O)CN2C(=O)Nc2cccc(F)c2)O1)NCCCN1CCOCC1 | inactive |
| CC1=C(C(=O)O)N2C(=O)C(NC(=O)C(N)c3ccccc3)C2SC1 (stereo unspecified) | inactive |

| SMILES | growth inhibition call |
| --- | --- |
| Cc1ccc2sc(N(CCCN(C)C)C(=O)c3ccc(S(=O)(=O)N(C)Cc4ccccc4)cc3)nc2c1C | inactive |
| C[C@H](CO)N1C[C@H](C)[C@H](CN(C)S(C)(=O)=O)Oc2ccc(NC(=O)Nc3ccc(F)cc3)cc2C1=O | inactive |
| C[C@H]1CN([C@@H](C)CO)C(=O)c2cc(NC(=O)CCCN(C)C)ccc2O[C@H]1CN(C)Cc1ccc(C(=O)O)cc1 | inactive |
| O=C(Nc1ccc(-c2nc3ccc(NC(=O)c4ccc(Cl)cc4)cc3[nH]2)cc1)c1ccc(Cl)cc1 | inactive |
| C[C@H](CO)N1C[C@H](C)[C@@H](CN(C)Cc2ccc(C(=O)O)cc2)Oc2ccc(NC(=O)Cn3cnnn3)cc2C1=O | inactive |
| Cc1ccc(S(=O)(=O)N(C)C[C@H]2Oc3ccc(NS(=O)(=O)c4c(C)noc4C)cc3CC(=O)N([C@@H](C)CO)C[C@H]2C)cc1 | inactive |
| Nc1ccc(-n2cc(CCC(=O)NO)nn2)cc1 | inactive |
| Cc1noc(C)c1NC(=O)Nc1ccc2c(c1)C(=O)N([C@H](C)CO)C[C@@H](C)[C@H](CN(C)S(=O)(=O)c1cn(C)cn1)O2 | inactive |
| Cc1ccc(Sc2c(-c3ccccc3)nc3sccn23)cc1 | inactive |
| NC(=O)c1cc[n+](CC2=C(C(=O)[O-])N3C(=O)C(NC(=O)Cc4cccs4)C3SC2)cc1 (stereo unspecified) | active |
| C[C@H](CO)N1C[C@H](C)[C@H](CN(C)S(C)(=O)=O)Oc2cc(C#Cc3ccc(F)cc3)ccc2S1(=O)=O | inactive |
| COc1ccc(S(=O)(=O)N(C)C[C@H]2OCCCC[C@@H](C)Oc3ccc(NC(=O)Nc4ccc(F)cc4)cc3C(=O)N([C@@H](C)CO)C[C@H]2C)cc1 | inactive |
| CCCCc1oc2ccccc2c1C(=O)c1cc(I)c(OCCN(CC)CC)c(I)c1 | inactive |
| C[C@H]1CN([C@@H](C)CO)C(=O)CCCn2nncc2CO[C@H]1CN(C)C(=O)Nc1cccc(C(F)(F)F)c1 | active |
| C[C@@H]1CN([C@@H](C)CO)C(=O)c2cccc(NS(C)(=O)=O)c2O[C@H]1CN(C)C(=O)Nc1ccc(F)cc1 | inactive |
| COc1cccc(S(=O)(=O)N2C[C@@H](O)COC[C@@H]3O[C@@H](CC(=O)N4CCN(c5ccccc5)CC4)CC[C@H]32)c1 | inactive |
| NCC1OC(OC2C(CO)OC(OC3C(O)C(N)CC(N)C3OC3OC(CO)C(O)C(O)C3N)C2O)C(N)C(O)C1O.O=S(=O)(O)O (stereo unspecified) | active |
| COCC#Cc1ccc2c(c1)O[C@@H](CN(C)C(=O)c1ccccc1)[C@@H](C)CN([C@@H](C)CO)S2(=O)=O | inactive |
| CN1C(=O)c2cc(NS(C)(=O)=O)ccc2OC[C@H]2O[C@H](CC(=O)N3CCOCC3)CC[C@H]21 | inactive |
| C=CC1=C(C(=O)O)N2C(=O)C(NC(=O)C(=NOCC(=O)O)c3csc(N)n3)C2SC1 (stereo unspecified) | inactive |
| C[C@H]1CN([C@@H](C)CO)C(=O)c2cccc(NS(=O)(=O)c3cn(C)cn3)c2O[C@H]1CN(C)S(=O)(=O)c1cn(C)cn1 | inactive |
| COc1cccc(NC(=O)C[C@@H]2CC[C@@H]3[C@H](COc4ccc(NC(=O)C5CCOCC5)cc4C(=O)N3C)O2)c1 | inactive |
| N[C@@]1(C(=O)O)CO[C@H]2[C@H](C(=O)O)[C@H]21 | inactive |
| O=C(N[C@H](c1ccc(F)cc1)c1ccc2ccccc2n1)C1CCN(Cc2ccc(Oc3ccccc3)cc2)CC1 | inactive |

| SMILES | growth inhibition call |
| --- | --- |
| O=S(=O)(O)c1cc(O)ccc1O | inactive |
| C[C@@H]1CCCCO[C@H](CN(C)CC2CC2)[C@H](C)CN([C@@H](C)CO)C(=O)c2cc(NC(=O)Nc3ccc(C(F)(F)F)cc3)ccc2O1 | active |
| O=C1OC2(c3ccccc31)c1cc(I)c(O)c(I)c1Oc1c2cc(I)c(O)c1I | active |
| CCCN(C)C[C@H]1OCCCC[C@@H](C)Oc2ccc(NC(=O)Nc3ccc(OC)cc3)cc2C(=O)N([C@H](C)CO)C[C@@H]1C | inactive |
| S=c1ccss1 | active |
| CCC(C)CCCCC(=O)NC(CCN)C(=O)NC(C(=O)NC(CCN)C(=O)NC1CCNC(=O)C(C(C)O)NC(=O)C(CCN)NC(=O)C(CCN)NC(=O)C(CC(C)C)NC(=O)C(Cc2ccccc2)NC(=O)C(CCN)NC1=O)C(C)O.O=S(=O)(O)O (stereo unspecified) | active |
| CCS(=O)(=O)N1C[C@]2(CN(C2)S(=O)(=O)c2cn(cn2)C)c2c([nH]c3cc(ccc23)OC)[C@H]1CO | inactive |
| C(=N\C1CCCCCCCCCCC1)/c1ccco1 | inactive |
| C=CCOC(=O)[C@H]1[C@@H]2C(=O)O[C@@H](c3ccccc3)[C@@H](c3ccccc3)N2[C@@H](c2ccc(OCCOC(=O)[C@@H]3C[C@@H]4C(=O)N[C@@H](CC(C)C)C(=O)N4[C@@H]3c3ccc(O)cc3)cc2)[C@]12C(=O)Nc1ccccc12 | inactive |
| CC(C)NC(=O)Nc1ccc2c(c1)C(=O)N([C@H](C)CO)C[C@@H](C)[C@H](CN(C)C(=O)C1CCCCC1)OCCCC[C@H](C)O2 | inactive |
| COc1ccc2c3c([nH]c2c1)[C@H](CO)N(Cc1ccc(cc1)Cl)C[C@]13CCN(CC1)Cc1nccs1 | inactive |
| COCCC(=O)N1CCC2(CC1)COC2 | inactive |
| Nc1cccc(-n2cc(CCC(=O)NO)nn2)c1 | inactive |
| COCCNC(=O)C[C@@H]1C[C@H]2c3cc(NS(C)(=O)=O)ccc3O[C@H]2[C@@H](CO)O1 | inactive |
| C[C@H](CO)N1C[C@H](C)[C@@H](CN(C)S(=O)(=O)c2cn(C)cn2)Oc2ccc(NC(=O)C3CC3)cc2C1=O | inactive |
| C[C@H]1CN([C@@H](C)CO)C(=O)Cc2cc(NC(=O)CCC(F)(F)F)ccc2O[C@H]1CN(C)S(=O)(=O)c1cn(C)cn1 | inactive |
| Cc1noc(C)c1NC(=O)Nc1ccc2c(c1)C(=O)N([C@H](C)CO)C[C@H](C)[C@H](CN(C)C(=O)Nc1ccc(C(F)(F)F)cc1)O2 | active |
| C[C@@H]1CCCCO[C@H](CN(C)S(=O)(=O)c2ccc(Cl)cc2)[C@@H](C)CN([C@H](C)CO)C(=O)c2cc(NS(=O)(=O)c3ccc(F)cc3)ccc2O1 | inactive |
| COc1ccc(NC(=O)Nc2ccc3c(c2)C(=O)N([C@@H](C)CO)C[C@@H](C)[C@@H](CN(C)C(=O)CCC(F)(F)F)OCCCC[C@@H](C)O3)cc1 | inactive |
| C[C@@H]1CCCCO[C@@H](CN(C)C(=O)Nc2ccc3c(c2)OCO3)[C@@H](C)CN([C@@H](C)CO)C(=O)c2cc(NC(=O)Nc3ccc(F)cc3)ccc2O1 | inactive |
| CO[C@H](CN(C)S(=O)(=O)c1cn(C)cn1)[C@@H](C)CN(C(=O)Nc1ccc(C(F)(F)F)cc1)[C@H](C)CO | active |
| OCc1cn(-c2ccccc2)nn1 | inactive |
| C[C@@H]1CN([C@H](C)CO)C(=O)c2cc(NC(=O)C3CCCCC3)ccc2O[C@@H](C)CCCCO[C@@H]1CN(C)Cc1ccc2c(c1)OCO2 | inactive |
